Results filed as inconclusive are left out. Active and inactive are the calls of the source. Unless noted, calls follow the shape of the dose curve; as a rule, active = well fitted curve in the direction sought with a large enough effect in the repeat runs; inconclusive = weak or mixed curves; inactive = no such curve, though single readings can be large; an effect the other way counts as inactive or inconclusive.
Legend:
[1] = qHTS assay to identify small molecule agonists of the RXR signaling pathway - cell viability counter screen (AID 1159529); also: nearly all actives have a fitted effect of over 50% in size; also: potency is read from the fitted curve at half-maximal effect; as to activity change, negative = cytotoxicity: series mostly up to about 77 µM
How it was run: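 RXR-alpha-UAS-bla HEK 293T cells in medium with 2% charcoal-stripped FBS were pre-incubated 5 hr, then compound-treated 16 hr at 37 C. Viability was read by CellTiter-Glo luminescence in the same wells as the beta-lactamase assay, with tetraoctyl ammonium bromide as positive control.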

[2] = qHTS assay to identify small molecule antagonists of the retinoid acid receptor (RAR) signaling pathway - cell viability counter screen (AID 1159551); also: nearly all actives have a fitted effect of over 35% in size; also: potency is read from the fitted curve at half-maximal effect
How it was run: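 Seed C3RL4 cells; next day add compound, then retinol to 1 uM final; incubate 6 h at 37 C; add CellTiter-Glo; read luminescence after 30 min at RT.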

[3] = molecular target: Nuclear receptor subfamily 1 group I member 3 (Homo sapiens) (UniProt Q14994); assay: qHTS assay to identify small molecule agonists of the constitutive androstane receptor (CAR) signaling pathway (AID 1224839); also: nearly all actives have a fitted effect of over 15% in size; also: potency is read from the fitted curve at half-maximal effect;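 as to activation: HepG2 cells stably carrying human CAR and a CYP2B6 luciferase reporter; series mostly up to about 92 µM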
How it was run: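 HepG2 cells stably co-transfected with hCAR and a CYP2B6-2.2kb luciferase reporter; compounds at 15 concentrations with 0.75 uM PK11195 present. After 24 hr at 37 C, luciferase read by ONE-Glo luminescence.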

[4] = qHTS assay to identify small molecule antagonists of the estrogen related receptor signaling pathway with the pleiotropic PPARgamma coactivator (PGC) from Tox21 10K library - cell viability counter screen (AID 1224840; active = well fitted cell-killing curve with a large enough effect in the repeat runs, not every such curve was filed as active; also: nearly all actives have a fitted effect of over 40% in size; also: potency is read from the fitted curve at half-maximal effect)
How it was run: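 Here the PGC/ERR cells serve as a cytotoxicity control: they are exposed to compounds for 17.5 hours at 37 C, and live-cell signal is quantified using CellTiter-Fluor fluorescence.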

[5] = qHTS RealTime-Glo MT Cell Viability Assay in HEK293 cells - 16 hour (AID 1224872); also: nearly all actives have a fitted effect of over 50% in size; also: potency is read from the fitted curve at half-maximal effect; as to activity change, negative = cytotoxicity: top concentration of the series differs between compounds
How it was run: (§1)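 Tox21 10K qHTS, HEK293, 600 cells/well, RealTime-Glo reagent co-dispensed with cells; 5 h preincubation, compound by pintool, 37 C, luminescence at 0–40 h.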

[6] = qHTS RealTime-Glo MT Cell Viability Assay in HepG2 cells - 8 hour (AID 1224873); also: nearly all actives have a fitted effect of over 55% in size
How it was run: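 Real-time viability: cells seeded at 600 per well together with NanoLuc and cell-permeant prosubstrate, compounds added after 5 h incubation. Luminescence tracked at 0, 8, 16, 24, 32 and 40 h of exposure.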

[7] = A CellTox Green Cytotoxicity Assay to monitor cytotoxicity in HEK293 cells - 32 hour (AID 1224881); also: nearly all actives have a fitted effect of over 40% in size; also: potency is read from the fitted curve at half-maximal effect
How it was run: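 Seeding of HEK293 cells together with cytotoxicity dye preceded a 5 h incubation at 37 C/5% CO2. Test compounds in DMSO were then added and fluorescence monitored across 40 h.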

[8] = qHTS RealTime-Glo MT Cell Viability Assay in HEK293 cells - 24 hour (AID 1224886); also: nearly all actives have a fitted effect of over 50% in size; also: potency is read from the fitted curve at half-maximal effect; as to activity change, negative = cytotoxicity: top concentration of the series differs between compounds
How it was run: as §1

[9] = qHTS assay to identify small molecule agonists of the androgen receptor (AR) signaling pathway in the presence of an antagonist - cell viability counter screen (AID 1259379); also: nearly all actives have a fitted effect of over 25% in size; also: potency is read from the fitted curve at half-maximal effect;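 as to activity change, negative = cytotoxicity: MDA-kb2 human breast cancer cells carrying an MMTV luciferase reporter; series mostly up to about 92 µM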
How it was run: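 A CellTiter-Fluor read-out measured viability of MDA-kb2 reporter cells (MMTV promoter with AR and GR response elements). Treatment: nilutamide 3.0uM final with compounds at 15 concentrations, 16 hr, 37C, 0% CO2.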

[10] = qHTS assay to identify small molecule agonists of the estrogen receptor beta (ER-beta) signaling pathway - cell viability counter screen (AID 1259380); also: nearly all actives have a fitted effect of over 30% in size; also: potency is read from the fitted curve at half-maximal effect
How it was run: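 Cells used were ER-beta-UAS-bla HEK293T in medium with 2% charcoal-stripped FBS. They were treated for 16 hr at 37C. Viability came from CellTiter-Glo luminescence.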

[11] = molecular target: Thyrotropin receptor (Homo sapiens) (UniProt P16473); assay: qHTS assay to identify small molecule antagonists of the thyroid stimulating hormone receptor (TSHR) signaling pathway (AID 1259385; calls by dose curve; also: nearly all actives have a fitted effect of over 20% in size; also: potency is read from the fitted curve at half-maximal effect)
How it was run: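 Antagonist mode: compound-treated TSHR-expressing HEK293 cells were stimulated with 1.5 ng/mL TSH (final) in presence of Ro20-1724 for 30 min at RT. HTRF cAMP detection after 1 h; each compound tested at 15 concentrations, triplicate.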

[12] = molecular target: Progesterone receptor (Homo sapiens) (UniProt P06401); assay: qHTS assay to identify small molecule agonists of the progesterone receptor (PR) signaling pathway (AID 1346784; calls by dose curve; also: nearly all actives have a fitted effect of over 30% in size)
How it was run: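 PR-UAS-bla HEK 293T cells (beta-lactamase reporter under UAS) in 2% charcoal-stripped FBS, dosed with 23 nL compound after 6 hr, incubated 16hr at 37C. LiveBLAzer B/G FRET substrate added, fluorescence read after 2 hours.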

[13] = Human pregnane X receptor (PXR) small molecule agonists, qHTS cell viability counter screen (AID 1346977); also: nearly all actives have a fitted effect of over 50% in size; also: potency is read from the fitted curve at half-maximal effect
How it was run: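 PXR-Luc HepG2 cells (2,000/well, 5% charcoal-stripped FBS) preincubated 5 hr, then exposed to compounds 24 hr at 37 C. Viability read in the same wells by CellTiter-Fluor fluorescence, reagent added at 23 hr, 1 hr incubation.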

[14] = molecular target: Cytochrome P450 2D6 (Homo sapiens) (UniProt P10635); assay: Cytochrome P450 Family 2 Subfamily D Member 6 (CYP2D6) small molecule antagonists: luciferase reporter qHTS assay (AID 1671196); also: nearly all actives have a fitted effect of over 50% in size; also: potency is read from the fitted curve at half-maximal effect; as to activity change, negative = inhibition: series mostly up to about 120 µM
How it was run: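 Luminescence (RLU), read 20 min after detection reagent, indicated CYP2D6 conversion of proluciferin to luciferin during a 1 h NADPH-dependent reaction at room temperature.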

[15] = molecular target: Cytochrome P450 3A4 (Homo sapiens) (UniProt P08684); assay: Cytochrome P450 Family 3 Subfamily A Member 4 (CYP3A4) small molecule antagonists: luciferase reporter qHTS assay (AID 1671201); also: nearly all actives have a fitted effect of over 50% in size; also: potency is read from the fitted curve at half-maximal effect; as to activity change, negative = inhibition: series mostly up to about 120 µM
How it was run: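 P450-Glo CYP3A4 luminescent assay: compounds preincubated 10 min at room temperature with enzyme and proluciferin substrate, NADPH regeneration added, 1 h room-temperature reaction, stopped with luciferin detection reagent; luminescence read after 20 min. Ketoconazole positive control.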

[16] = qHTS assay to identify small molecule agonists of the hypoxia (HIF-1) signaling pathway - cell viability counter screen (AID 1224844; calls by dose curve; also: nearly all actives have a fitted effect of over 50% in size; also: potency is read from the fitted curve at half-maximal effect)
How it was run: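 Multiplexed with the HRE beta-lactamase assay, this viability read used CellTiter-Glo luminescence (30 min, RT) on HRE-bla ME-180 cells treated 17 hrs with compounds in 0.5% dialyzed FBS medium.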

[17] = qHTS assay to identify small molecule antagonists of the estrogen receptor beta (ER-beta) signaling pathway - cell viability counter screen (AID 1259382); also: nearly all actives have a fitted effect of over 55% in size; also: potency is read from the fitted curve at half-maximal effect; as to activity change, negative = cytotoxicity: series mostly up to about 92 µM
How it was run: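 Agonist-stimulated (1nM E2) ER-beta-UAS-bla HEK293T cells are incubated with library compounds for 16 hr at 37C. Cell viability is then assessed in the reporter-assay wells by adding CellTiter-Glo and reading luminescence after 30 min.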

[18] = molecular target: Thyrotropin-releasing hormone receptor (Homo sapiens) (UniProt P34981); assay: qHTS assay to identify small molecule agonists of the thyrotropin-releasing hormone receptor (TRHR) signaling pathway (AID 1346891; calls by dose curve; also: series mostly up to about 58 µM)
How it was run: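 HEK293 cells expressing TRHR plated 18 h at 37 C/5% CO2, calcium dye-loaded 2 h at 37 C, then compound added (agonist mode); kinetic calcium fluorescence read 3 min at 1 s intervals; 15 concentrations in triplicate.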

[19] = Caspase-3/7 induction in HepG2 cells by small molecules, qHTS cell viability counter screen (AID 1346981); also: nearly all actives have a fitted effect of over 30% in size; also: potency is read from the fitted curve at half-maximal effect; as to activity change, negative = cytotoxicity: series mostly up to about 92 µM
How it was run: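 Multiplexed with the caspase-3/7 assay: HepG2 cells, 16 hr compound treatment, CellTiter-Fluor viability detection by fluorescence.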

[20] = Caspase-3/7 induction in CHO-K1 cells by small molecules, qHTS cell viability counter screen (AID 1346979); also: nearly all actives have a fitted effect of over 35% in size; also: potency is read from the fitted curve at half-maximal effect
How it was run: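 Wild-type CHO-K1 cells (1,500/well) treated with compound after 5 h plating; after 16 h at 37C, viability read as CellTiter-Fluor fluorescence following 1 h reagent incubation, in the same wells as the caspase read.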
% is scaled to controls: 0 for no effect and ±100 for the full control effect.

Chain of Thyrotropin receptor (Homo sapiens) (P16473 whole entry, looked up): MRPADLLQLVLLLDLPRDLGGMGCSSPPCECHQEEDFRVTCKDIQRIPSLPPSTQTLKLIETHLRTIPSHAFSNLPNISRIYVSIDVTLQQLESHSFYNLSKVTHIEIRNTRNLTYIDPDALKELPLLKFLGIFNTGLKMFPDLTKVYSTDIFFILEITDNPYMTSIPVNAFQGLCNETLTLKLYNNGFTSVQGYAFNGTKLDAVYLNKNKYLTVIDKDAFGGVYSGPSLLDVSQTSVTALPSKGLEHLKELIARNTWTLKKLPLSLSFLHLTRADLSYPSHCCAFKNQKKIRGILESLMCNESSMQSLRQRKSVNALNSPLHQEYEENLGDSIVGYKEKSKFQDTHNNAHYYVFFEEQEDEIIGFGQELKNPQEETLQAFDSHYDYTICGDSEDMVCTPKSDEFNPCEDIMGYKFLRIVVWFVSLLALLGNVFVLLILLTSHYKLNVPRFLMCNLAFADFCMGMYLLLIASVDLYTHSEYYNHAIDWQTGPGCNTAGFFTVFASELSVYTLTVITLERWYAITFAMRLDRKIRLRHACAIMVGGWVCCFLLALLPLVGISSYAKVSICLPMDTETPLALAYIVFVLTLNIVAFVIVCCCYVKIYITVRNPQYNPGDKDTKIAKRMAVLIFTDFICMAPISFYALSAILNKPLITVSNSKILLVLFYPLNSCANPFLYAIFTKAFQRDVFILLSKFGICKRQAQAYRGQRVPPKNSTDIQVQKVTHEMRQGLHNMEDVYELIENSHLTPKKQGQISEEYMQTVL
Chain of Cytochrome P450 3A4 (Homo sapiens) (P08684 whole entry, looked up): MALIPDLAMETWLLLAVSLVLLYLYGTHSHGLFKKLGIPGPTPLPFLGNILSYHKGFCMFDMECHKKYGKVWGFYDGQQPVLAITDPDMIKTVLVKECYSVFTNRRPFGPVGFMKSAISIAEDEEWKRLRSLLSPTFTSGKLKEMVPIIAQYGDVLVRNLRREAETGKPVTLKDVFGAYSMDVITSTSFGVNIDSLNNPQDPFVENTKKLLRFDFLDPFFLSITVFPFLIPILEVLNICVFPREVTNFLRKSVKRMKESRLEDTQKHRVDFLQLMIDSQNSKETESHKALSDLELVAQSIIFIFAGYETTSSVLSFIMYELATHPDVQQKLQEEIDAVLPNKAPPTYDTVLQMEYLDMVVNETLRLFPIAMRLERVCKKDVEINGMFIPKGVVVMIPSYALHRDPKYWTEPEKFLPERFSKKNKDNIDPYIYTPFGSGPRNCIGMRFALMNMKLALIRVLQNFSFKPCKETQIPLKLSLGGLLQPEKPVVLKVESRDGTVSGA
Chain of Progesterone receptor (Homo sapiens) (P06401 whole entry, looked up): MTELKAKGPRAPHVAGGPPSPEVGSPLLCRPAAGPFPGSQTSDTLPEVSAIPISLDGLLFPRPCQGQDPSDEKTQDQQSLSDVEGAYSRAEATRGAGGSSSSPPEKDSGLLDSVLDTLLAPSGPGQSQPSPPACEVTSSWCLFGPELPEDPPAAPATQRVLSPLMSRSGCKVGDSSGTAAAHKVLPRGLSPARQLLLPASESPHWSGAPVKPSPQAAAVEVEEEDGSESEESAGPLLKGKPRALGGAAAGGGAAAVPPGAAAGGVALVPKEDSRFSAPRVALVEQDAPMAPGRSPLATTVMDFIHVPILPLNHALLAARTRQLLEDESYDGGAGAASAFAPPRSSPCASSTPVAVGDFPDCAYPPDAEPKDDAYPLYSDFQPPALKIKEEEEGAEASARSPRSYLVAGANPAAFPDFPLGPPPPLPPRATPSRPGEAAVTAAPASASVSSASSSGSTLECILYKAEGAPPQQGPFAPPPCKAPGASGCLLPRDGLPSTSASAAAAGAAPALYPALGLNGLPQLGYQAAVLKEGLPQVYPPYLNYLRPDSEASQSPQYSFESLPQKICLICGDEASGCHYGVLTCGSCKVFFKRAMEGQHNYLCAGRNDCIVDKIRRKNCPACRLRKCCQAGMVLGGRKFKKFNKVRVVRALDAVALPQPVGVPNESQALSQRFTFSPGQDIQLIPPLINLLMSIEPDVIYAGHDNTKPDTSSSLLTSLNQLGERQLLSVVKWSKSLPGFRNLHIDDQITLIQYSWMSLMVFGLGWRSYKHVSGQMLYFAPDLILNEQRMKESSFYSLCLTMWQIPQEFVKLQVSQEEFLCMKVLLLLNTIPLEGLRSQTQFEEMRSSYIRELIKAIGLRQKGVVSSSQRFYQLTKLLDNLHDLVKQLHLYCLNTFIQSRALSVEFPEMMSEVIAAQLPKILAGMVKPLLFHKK
Chain of Nuclear receptor subfamily 1 group I member 3 (Homo sapiens) (Q14994 whole entry, looked up): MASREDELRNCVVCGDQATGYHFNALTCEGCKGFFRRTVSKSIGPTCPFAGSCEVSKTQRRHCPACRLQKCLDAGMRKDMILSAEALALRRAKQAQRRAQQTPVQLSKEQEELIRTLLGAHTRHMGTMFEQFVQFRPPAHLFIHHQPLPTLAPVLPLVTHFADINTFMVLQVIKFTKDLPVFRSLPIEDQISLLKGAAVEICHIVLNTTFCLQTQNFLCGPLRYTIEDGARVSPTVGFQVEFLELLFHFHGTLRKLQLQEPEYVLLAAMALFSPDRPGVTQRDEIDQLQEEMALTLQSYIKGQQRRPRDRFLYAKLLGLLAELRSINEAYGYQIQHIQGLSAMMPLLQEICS
Chain of Cytochrome P450 2D6 (Homo sapiens) (P10635 whole entry, looked up): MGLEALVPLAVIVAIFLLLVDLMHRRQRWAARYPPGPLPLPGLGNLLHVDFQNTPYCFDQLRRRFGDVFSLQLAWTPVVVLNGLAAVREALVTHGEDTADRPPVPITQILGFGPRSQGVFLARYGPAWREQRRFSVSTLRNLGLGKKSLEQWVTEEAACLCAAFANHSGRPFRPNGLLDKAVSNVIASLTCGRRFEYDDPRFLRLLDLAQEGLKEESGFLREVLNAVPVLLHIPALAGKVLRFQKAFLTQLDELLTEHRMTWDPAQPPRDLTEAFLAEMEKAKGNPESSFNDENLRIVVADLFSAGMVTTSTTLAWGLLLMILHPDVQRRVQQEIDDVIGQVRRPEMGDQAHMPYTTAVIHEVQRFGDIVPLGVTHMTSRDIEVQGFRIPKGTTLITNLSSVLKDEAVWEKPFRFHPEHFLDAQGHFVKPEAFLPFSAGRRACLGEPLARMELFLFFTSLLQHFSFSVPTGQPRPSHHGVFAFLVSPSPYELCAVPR
Chain of Thyrotropin-releasing hormone receptor (Homo sapiens) (P34981 whole entry, looked up): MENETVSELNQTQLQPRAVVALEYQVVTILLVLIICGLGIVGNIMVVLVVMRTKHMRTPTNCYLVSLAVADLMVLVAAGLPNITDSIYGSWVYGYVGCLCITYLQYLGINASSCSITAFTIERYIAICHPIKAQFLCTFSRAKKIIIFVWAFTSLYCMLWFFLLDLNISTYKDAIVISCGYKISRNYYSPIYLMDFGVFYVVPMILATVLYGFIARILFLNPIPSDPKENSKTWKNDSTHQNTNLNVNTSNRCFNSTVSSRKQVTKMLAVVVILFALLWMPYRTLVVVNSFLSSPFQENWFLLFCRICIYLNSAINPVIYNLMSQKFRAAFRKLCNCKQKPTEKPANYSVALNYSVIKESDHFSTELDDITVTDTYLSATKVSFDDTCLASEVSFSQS

O=C1C(I)=CC(=C(c2cc(I)c(O)c(I)c2)c2ccccc2C(=O)O)C=C1I
active: Potency [10] 9.44 µM
inactive: Potency [1] | Potency [2] | Potency [3] | Potency [4] | Potency [5] | Potency [6] | Potency [7] | Potency [8] | Potency [9] | Potency [11] | outcome [12] | Potency [13] | Potency [14] | Potency [15]

ClC(Cl)=C(c1ccc(Cl)cc1)c1ccccc1Cl
active: Potency [1] 24.5 µM | Potency [3] 21.7 µM
inactive: Potency [2] | Potency [4] | Potency [16] | Potency [6] | Potency [9] | Potency [17] | outcome [12] | outcome [18] | Potency [19] | Potency [14] | Potency [15]

O=C(Nc1ccccc1-c1ccc(Cl)cc1)c1cccnc1Cl
inactive: Potency [2] | Potency [4] | Potency [6] | Potency [9] | outcome [12] | outcome [18] | Potency [13] | Potency [19]
active: Potency [10] 14.5 µM | Potency [14] 30.4 µM

Oc1c(I)cc(I)cc1I
active: Potency [16] 38.9 µM
inactive: Potency [4] | Potency [5] | Potency [6] | Potency [7] | Potency [8] | Potency [9] | Potency [11] | outcome [12] | Potency [19]

CO/C=C(/C(=O)OC)c1ccccc1Oc1cc(Oc2ccccc2C#N)ncn1
active: Potency [1] 41.5 µM | Potency [2] 32.7 µM | Potency [4] 36.7 µM | Potency [9] 23.1 µM | Potency [10] 51.8 µM | Potency [17] 54 µM | Potency [11] 61.1 µM | Potency [13] 6.52 µM | Potency [20] 1.05 µM | Potency [19] 24.5 µM | Potency [14] 43.1 µM
inactive: outcome [18] | Potency [15]

CC(C)(C)c1cc(C(C)(C)C)c(O)c(C(C)(C)C)c1
active: Potency [3] 8.63 µM

N#Cc1cc([N+](=O)[O-])ccc1N
inactive: Potency [1] | Potency [2] | Potency [16] | Potency [5] | Potency [6] | Potency [7] | Potency [8] | Potency [10] | Potency [17] | Potency [11] | outcome [12] | outcome [18] | Potency [14] | Potency [15]
active: Potency [20] 61.1 µM

O=C(c1ccccc1)C(Cl)Cl
active: Potency [5] 34.7 µM | Potency [7] 34.7 µM | Potency [8] 34.7 µM | Potency [20] 27.3 µM
inactive: Potency [1] | Potency [10] | Potency [17] | outcome [18] | Potency [15]

ClC1=C(Cl)[C@]2(Cl)[C@@H]3[C@@H](Cl)[C@H]4O[C@H]4[C@@H]3C1(Cl)C2(Cl)Cl
inactive: Potency [16] | Potency [9] | outcome [12] | Potency [19] | Potency [14]
active: Potency [1] 49 µM | Potency [5] 54.9 µM | Potency [7] 54.9 µM

C[C@]12CC[C@@H](O)C[C@@H]1CC[C@@H]1[C@@H]2CC[C@]2(C)C(=O)CC[C@@H]12
inactive: Potency [2] | Potency [9] | outcome [12] | Potency [13] | Potency [19]
active: Potency [1] 17.4 µM | Potency [16] 21.9 µM | Potency [5] 38.9 µM | Potency [7] 54.9 µM | Potency [8] 38.9 µM | Potency [10] 27.3 µM | Potency [17] 43.3 µM | Potency [20] 61.1 µM

Cc1ccc2nc3sc(=O)sc3nc2c1
inactive: activity change, negative = cytotoxicity [1] -5.08% [at 15.8 µM] | activity change, negative = cytotoxicity [2] 1.22% [at 19 µM] | activation [3] 7.43% [at 19 µM] | viability change, negative = cytotoxic [4] -9.2% [at 19 µM] | activity change, negative = cytotoxicity [5] 3.61% [at 15.8 µM] | viability change, negative = cytotoxic [6] 3.11% [at 15.8 µM] | cytotoxicity increase [7] -11.5% [at 15.8 µM] | activity change, negative = cytotoxicity [8] 3.52% [at 15.8 µM] | activity change, negative = cytotoxicity [9] -12.9% [at 19 µM] | activity change, negative = cytotoxicity [17] -3.52% [at 19 µM] | activity change, negative = inhibition [11] 2.89% [at 19 µM] | activation [12] 0.875% [at 19 µM] | activation [18] -0.107% [at 11.8 µM] | activity change, negative = cytotoxicity [13] -12.4% [at 19 µM] | activity change, negative = cytotoxicity [19] -0.0724% [at 19 µM] | activity change, negative = inhibition [14] 1.42% [at 23.6 µM] | activity change, negative = inhibition [15] 0.418% [at 23.6 µM]
active: Potency [16] 7.37 µM | Potency [20] 5.8 µM

Nc1ccc([N+](=O)[O-])cc1
active: Potency [4] 30.6 µM | Potency [5] 21.9 µM | Potency [7] 38.9 µM | Potency [8] 24.5 µM | Potency [9] 30.6 µM | Potency [10] 27.3 µM | Potency [13] 34.4 µM | Potency [20] 43.3 µM | Potency [19] 40.9 µM | Potency [14] 50.2 µM
inactive: Potency [6]

O=[N+]([O-])c1c(Cl)c(Cl)cc(Cl)c1Cl
inactive: Potency [2] | Potency [4] | Potency [16] | Potency [5] | Potency [6] | Potency [8] | Potency [9] | Potency [17] | outcome [12] | Potency [13] | Potency [20] | Potency [19] | Potency [15]
active: Potency [7] 43.6 µM | Potency [14] 35.6 µM

CC(c1ccccc1)(c1ccc(O)cc1)c1ccc(O)cc1
active: Potency [16] 54.9 µM | Potency [10] 54.5 µM | Potency [17] 61.1 µM | Potency [20] 68.6 µM | Potency [15] 25.2 µM
inactive: Potency [6] | Potency [11] | outcome [18]

COc1ccc(C(c2ccc(OC)cc2)C(Cl)(Cl)Cl)cc1
active: Potency [3] 2.42 µM | Potency [8] 48.7 µM | Potency [20] 60.8 µM | Potency [14] 44.5 µM
inactive: Potency [2] | Potency [4] | Potency [16] | Potency [7] | Potency [17] | outcome [18] | Potency [15]

CCN(CC)C(=O)Cl
inactive: Potency [1] | Potency [2] | Potency [3] | Potency [4] | Potency [16] | Potency [5] | Potency [6] | Potency [7] | Potency [8] | Potency [9] | Potency [10] | Potency [17] | Potency [11] | outcome [12] | outcome [18] | Potency [13] | Potency [20] | Potency [19] | Potency [14] | Potency [15]

— PubChem BioAssay (Tox21)
